The record followed here is PubChem BioAssay (Tox21).

The nature of test [1]: qHTS assay for small molecule agonists of the p53 signaling pathway (AID 651631; calls by dose curve; also: nearly all actives have a fitted effect of over 15% in size). An outline of the steps: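 Agonist mode screen using a stably integrated beta-lactamase gene under p53 response elements in HCT-116 cells. Compound exposure lasts 16 h at 37 °C; fluorescence intensity is measured following 2 h FRET substrate loading.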
(In general: Quantitative high-throughput screening tests each substance at several concentrations.)

Test [2] is described as follows: qHTS assay for small molecules that induce genotoxicity in human embryonic kidney cells expressing luciferase-tagged ATAD5 (AID 651632). Also: nearly all actives have a fitted effect of over 15% in size. The procedure, abridged:
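Concentration-response screen for ATAD5 upregulation in HEK293T luciferase reporter cells; 16 hr treatment at 37C, then luminescence after 30 min with Amplite at room temperature.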

Test [3] can be described thus: qHTS assay for small molecules that induce genotoxicity in human embryonic kidney cells expressing luciferase-tagged ATAD5 - cell viability (AID 651634; calls by dose curve; also: nearly all actives have a fitted effect of over 25% in size). An outline of the steps:
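15.5 hr compound or vehicle exposure of HEK293T cells expressing luciferase-tagged ATAD5 at 37C; live-cell protease activity is read by fluorescence after 30 min of CellTiter-Fluor.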

The nature of test [4]: qHTS assay for small molecule disruptors of the mitochondrial membrane potential - cell viability (AID 720634; calls by dose curve;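 also: human HepG2 liver cancer cells; series mostly up to about 83 µM; nearly all actives have a fitted effect of over 20% in size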). The procedure, abridged: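 In this qHTS format, HepG2 cells plated overnight were pinned with compound, incubated 1 hr, and assayed for ATP luminescence with CellTiter-Glo after m-MPI dye addition.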
Test [5] in a line: qHTS assay to test for compound auto fluorescence at 590 nm (red) in HepG2 cells (AID 720674). The procedure, abridged: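 Red autofluorescence (Ex/Em 540/590 nm, Rose Bengal sodium equivalents) was measured in HepG2 cells, 2,000 per well in MEM plus 10% FBS, plated overnight at 37 C. Readings were taken 1 hr after adding 23 nL compound or DMSO, at 37 C and 5% CO2.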
Test [6] is described as follows: qHTS assay to test for compound auto fluorescence at 535 nm (green) in HepG2 cells (AID 720675).
Test [7] can be described thus: qHTS assay to test for compound auto fluorescence at 460 nm (blue) in HEK293 cells (AID 720678). The procedure, abridged:
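HEK293, 2,000 cells/well, 10% dialyzed FBS; attach 4-5 hr 37C; pin compound or DMSO; o/n 37C/5% CO2; fluorescence 405/460 nm; triamterene-equivalent units.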

Test [8] can be described thus: qHTS assay to test for compound auto fluorescence at 590 nm (red) in HEK293 cells (AID 720679). An outline of the steps: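 Intensity at 540nm excitation and 590nm emission is reported as Rose Bengal sodium-equivalent autofluorescence. Measurements followed overnight exposure (37C, 5% CO2) of HEK293 cells, 2,000 per well, to 23 nL compound.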
Test [9] can be described thus: qHTS assay for small molecule agonists of the p53 signaling pathway - cell viability (AID 651633; calls by dose curve;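 also: p53RE-bla HCT reporter cells with a stable beta-lactamase p53 reporter; series mostly up to about 83 µM; nearly all actives have a fitted effect of over 30% in size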). The procedure, abridged:
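Viability counter-read: CellTiter-Glo luminescence (30 min, room temperature) in the same p53RE-bla plates. These plates had been exposed to compounds for 16 h at 37 C.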

A short description of test [10]: qHTS assay for small molecule disruptors of the mitochondrial membrane potential (AID 720635). Also: potency is read from the fitted curve at half-maximal effect. An outline of the steps: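 Mitochondrial membrane potential tracked with Mito-MPS dye, red aggregates (ex 540/em 590 nm) against green monomers (ex 490/em 535 nm). Compound treatment 1 hr at 37C, dye 30 min in HepG2.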

Unmarked numbers belong to inactive results. Results filed as inconclusive are left out. Active and inactive are the calls of the source. Unless noted, calls follow the shape of the dose curve; as a rule, active = well fitted curve in the direction sought with a large enough effect in the repeat runs; inconclusive = weak or mixed curves; inactive = no such curve, though single readings can be large; an effect the other way counts as inactive or inconclusive.
% is scaled to controls: 0 for no effect and ±100 for the full control effect.

Turning to `O=C(O)CCNC(=O)c1ccccc1`, the outcome in test [1], in [2], in test [4], in test [5], in test [6] and in [7] was inactive. Moreover, the molecule was called inactive in test [8]. The Potency result in [3] is “inactive”.
Regarding `CCC(C)N` (stereo not given), the result in [2], in test [9], in [4], in [5], in test [6] and in test [7] was inactive. In addition, the molecule was classed as inactive in [8]. The Potency entry in test [3] and in test [10] was “inactive” in each case.
In the case of `COCCOCCOCCOC`, the molecule was classed as inactive in [1], in [9], in [4], in [5], in [7] and in test [8]. Moreover, the Potency result in [3] and in [10] was “inactive” in each case.
In the case of `Oc1ccccc1Cc1ccccc1O`, the molecule was called inactive in [1], in test [2], in [9], in test [5], in [6] and in [7]. Besides, the outcome in test [8] was inactive. Also, the Potency in [10] is 7.7 µM (active).
For `c1ccc(CNc2ncnc3nc[nH]c23)cc1`, the call in [1], in test [4], in test [5], in [6], in test [7] and in test [8] was inactive. Also, the Potency in test [10] is 54.5 µM (active).
On to `O=C(O)/C=C/c1ccccc1`, for which the molecule was called inactive in test [1], in test [2], in [4], in test [5], in test [6] and in [7]. For the same molecule, in test [8], the result was inactive. For the same molecule, in test [10], the Potency result was “inactive”.
For `C=CC(C)(O)CC/C=C(\C)CC` (stereo not given), the result in test [1], in test [2], in test [4], in test [5], in [7] and in [8] was inactive. The Potency result in [3] was “inactive”.
Take `CC(=O)OC(C)(C)Cc1ccccc1`: the outcome in [1], in test [2], in [9], in test [4], in test [5] and in test [6] was inactive. Also, the molecule was called inactive in test [7] and in test [8]. In addition, the Potency entry in test [10] was “inactive”.
Regarding `NC(=O)NC(=O)Cc1ccccc1`, the call in test [1], in test [2], in test [9], in test [4], in test [5] and in test [6] was inactive. The molecule was called inactive in [7] and in test [8].
Consider `OCCCCCCCl`, for which the molecule was called inactive in test [1], in test [2], in test [4], in test [5], in test [6] and in test [7]. Also, the molecule was classed as inactive in test [8]. For the same molecule, the Potency result in test [3] and in test [10] was “inactive” throughout.
Turning to `CCCCCCCCCCC`, the outcome in test [1], in [2], in [9], in test [4], in test [5] and in test [7] was inactive. The molecule was classed as inactive in test [8].
For `CC(C)SCc1ccco1`, the outcome in test [1], in test [2], in test [9], in [4], in [5] and in [6] was inactive. In addition, the molecule was called inactive in test [7] and in test [8].
Take `COc1ccc(NS(=O)(=O)c2ccc(N)cc2)nn1`: the molecule was called inactive in test [1], in test [2], in [9] and in [4]. The fluorescence, relative to Rose Bengal in [5] is 0.178% [at 18.6 µM]. Further, in test [6], the fluorescence, % of fluorescein control is -0.0175% [at 18.6 µM]. The fluorescence, % of triamterene in test [7] is -0.19% [at 18.6 µM]. The fluorescence, % of fluorescent control in test [8] was -0.981% [at 18.6 µM].
`SCCSCCS`: the molecule was classed as inactive in test [1], in test [2], in test [9], in test [4], in [5] and in [6]. Besides, the outcome in test [7] and in test [8] was inactive.
Consider `CCOc1ccc(NC(=O)OC(C)C)cc1OCC`, for which the result in test [1], in test [2], in test [9], in [5], in test [7] and in test [8] was inactive.
In the case of `CC(=O)/C=C/c1ccco1`, the call in [1], in test [2], in test [4], in test [5], in test [6] and in test [7] was inactive. The molecule was classed as inactive in test [8]. Moreover, the Potency entry in test [3] is “inactive”.
Consider `Cc1cccc(C(=O)O)c1[N+](=O)[O-]`, for which the molecule was called inactive in [1], in test [2], in test [4], in test [5], in [6] and in test [7]. Besides, the molecule was called inactive in test [8]. In addition, the Potency entry in test [3] is “inactive”.
`C1=CCC(c2ccccc2)CC1` (stereo not given): the call in [1], in test [2], in test [4], in [5], in [7] and in test [8] was inactive. The Potency result in [3] and in test [10] was “inactive” each time.
On to `O=C1OC(=O)c2ccccc21`, for which the call in test [1], in [2], in test [4], in test [5], in test [7] and in [8] was inactive.
On to `C=COCCOCCOC=C`, for which the outcome in [1], in [2], in test [9], in test [4], in test [5] and in test [7] was inactive. The result in test [8] was inactive. The Potency entry in [10] is “inactive”.
In the case of `CCCCCCCCC(=O)OCC`, the outcome in test [1], in test [2], in test [4], in test [5], in test [6] and in test [7] was inactive. The result in [8] was inactive. The Potency result in test [3] and in test [10] was “inactive” in each case.
Turning to `BrC/C=C/CBr`, the molecule was called inactive in test [1], in test [2] and in test [4]. For the same molecule, the Potency result in [3] was “inactive”. Moreover, the fluorescence, relative to Rose Bengal in test [5] was -0.458% [at 18.6 µM]. Further, in test [7], the fluorescence, % of triamterene is 0.0974% [at 18.6 µM]. Also, the fluorescence, % of fluorescent control in [8] was 0.0091% [at 18.6 µM].
Consider `Cc1nc(C)nc(N2C[C@@H](C)N(c3ccnc([C@@H](C)O)n3)[C@@H](C)C2)n1`, for which the result in [1], in test [2], in [4], in test [5], in [6] and in [7] was inactive. Further, the outcome in [8] was inactive. The Potency result in test [3] was “inactive”.
With `Cc1ccccc1C`, the outcome in test [2], in test [9], in test [4], in [5], in test [6] and in test [7] was inactive. Further, the outcome in [8] was inactive. In addition, the Potency result in [3] and in test [10] was “inactive” in each case.
Turning to `C1CCN2C[C@@H]3C[C@@H](CN4CCCC[C@@H]34)[C@H]2C1`, the molecule was classed as inactive in test [1], in test [2] and in [4]. For the same molecule, the Potency result in test [3] and in [10] was “inactive” each time. Further, the fluorescence, relative to Rose Bengal in [5] is 0.0708% [at 18.6 µM]. For the same molecule, in test [6], the fluorescence, % of fluorescein control is -0.0003% [at 18.6 µM]. Also, the fluorescence, % of triamterene in [7] was 0.214% [at 18.6 µM]. Further, in [8], the fluorescence, % of fluorescent control was -0.036% [at 18.6 µM].
On to `CC(=O)Nc1ncc([N+](=O)[O-])s1`, for which the molecule was called inactive in [1], in [2], in test [4], in test [5], in test [6] and in [7]. Also, the molecule was called inactive in [8]. Besides, the Potency result in test [3] is “inactive”.
Consider `CCC(C)(C)C1CCC(=O)CC1`, for which the molecule was called inactive in test [1], in [2], in test [4], in test [5], in test [6] and in [7]. The molecule was called inactive in test [8]. Further, in test [3], the Potency result is “inactive”.
On to `Nc1ccc(S(=O)(=O)Nc2ccccn2)cc1`, for which the molecule was classed as inactive in test [2], in test [9] and in [4]. The Potency entry in test [3] and in [10] was “inactive” throughout. The fluorescence, relative to Rose Bengal in test [5] was 0.667% [at 18.6 µM]. Further, the fluorescence, % of triamterene in [7] is -0.296% [at 18.6 µM]. Besides, in test [8], the fluorescence, % of fluorescent control was 0.278% [at 18.6 µM].
As to `CCC(CO)CO`, the outcome in [2], in [9], in test [4], in [5], in test [6] and in [7] was inactive. In addition, in test [8], the molecule was classed as inactive. Also, in test [3], the Potency result was “inactive”.
